Compounds without any hit were thinned out: in the full panel of roughly 83,000, 20% have a hit.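 96-well plates, one dose, 48 hours. Percent growth reported; active if below 10.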 Values without a mark were called inactive. Calls of active or inactive are those of the source.
System: HL-60(TB) leukemia
Assay: NCI-60 one-dose screen, 48 h (100 = growth as untreated, 0 = no growth, -100 = all killed)
Settings: 10 µM unless noted

| Structure (SMILES) | growth |
| --- | --- |
| CNCCNc1nc2ccccc2c2c(=O)c3cccc(OC)c3sc12 | 26.5% |
| CC1(C)S[C@@H]2[C@H](NC(=O)[C@H](C(=O)O)c3cccs3)C(=O)N2[C@H]1C(=O)O | 106% |
| C/C=C(/C)C(=O)OC1C=C(CO)C(=O)C(OC(=O)C2(C)OC2C)C1C(C)C (stereo not given) | -24.9% (active) |
| Oc1c(Cl)cc(Oc2cc(Cl)c(O)c(CN3CCOCC3)c2)cc1CN1CCOCC1 | 86.7% |
| Fc1ccc(CNCCNc2ncnc3c2cnn3-c2ccccc2)cc1 | 83.1% |
| Cc1[nH]c(C(=O)Nc2ccccc2OC2CCN(CCN3CCOCC3)CC2)c(Cl)c1Cl | 97.9% |
| O=C1/C(=C/c2ccccc2O)N=C2SCCCN12 | 108% |
| CC[n+]1c(C)ccc2cc(C)ccc21 | 87% |
| N#C/C(=C\c1c(-c2ccccc2)[nH]c2ccccc12)C(=O)c1ccccc1 | 2.79% (active) |
| NCCCN(CCCN)CCCNCc1c2ccccc2c(CNCCCN(CCCN)CCCN)c2ccccc12 | 100% |
| COc1ccc2c(c1)c(-c1nc(-c3c[nH]c4ncccc34)cs1)cn2C | 63.5% |
| CC(C)CCSc1nc(-c2ccc(F)cc2)c(C#N)c(N2CCCCC2)n1 | 73.1% |
| Nc1c(C(=O)Nc2ccnc3ccccc23)sc2nc3c(cc12)CN(Cc1ccccc1)CC3 | 32.7% |
| Cc1c[nH]c(=O)n(Cc2nnc(CCC(=O)c3nc4ccccc4[nH]3)o2)c1=O | -0.434% (active) |
| C#CCN(CCCOc1ccc(Cl)cc1Cl)CCCSC(=O)CCCCCN1/C(=C\C=C2/CCCC(/C=C/C3=[N+](CCCCCC(=O)[O-])c4ccccc4C3(C)C)=C2Cl)C(C)(C)c2ccccc21 | -44.2% (active) |
